APP transl inh: APP translation inhibition; hit rate 0.82% among 190,000; SH-SY5Y APP 5'UTR-luciferase reporter, luminescence; inhibition, % at 2 µM;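 active = inhibition above a set limit, derived from the sample mean plus 3 SD, cut at about 45% in these data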
KLF5 inh: inhibitors of KLF5 expression | DLD-1 KLF5 promoter-luciferase reporter, luminescence | inhibition, % at 5 µM | hit rate 0.23% among 290,000;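 active = inhibition above a per-plate limit of that plate's mean compound inhibition plus 3 SD, cut at about 60% in these data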;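 also: higher means less KLF5 promoter-driven luciferase light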
Ba/F3 V617F tox: lowers viability of Ba/F3 cells expressing EpoR and JAK2V617F; ATP luminescence; inhibition, % at 5.6 µM; hit rate 1.1% among 220,000; AID 1446;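 active = inhibition above the campaign mean plus 3 SD over all tested compounds, cut at about 24% in these data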;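 also: cytokine-independent growth of Ba/F3 cells driven by EpoR plus mutant JAK2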
aSyn 5UTR inh: MLPCN primary screen, SNCA 5' untranslated region | inhibition, % (tested at 7.5 µM) | alpha-synuclein 5'UTR reporter, inhibitor activity | AID 1813 | hit rate 0.82% among 300,000; in the data active = inhibition above about 60%;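 also: H4 neuroglioblastoma cells stably carrying SNCA 5'UTR luciferase fusion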
IEC-6 cytotox: counter-screen for KLF5 inhibitors: cytotoxicity in IEC-6 cells; IEC-6 cytotoxicity, luminescence viability; inhibition, % at 5 µM; hit rate 0.78% among 290,000; AID 1825; in the data active = inhibition above about 22%
BaF3 parental: counter-screen for JAK2V617F inhibitors: parental Ba/F3 viability inhibitors | CellTiter-Glo ATP luminescence | inhibition, % at 5.6 µM | hit rate 1.1% among 220,000 | AID 1486;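 active = inhibition above a per-campaign cutoff, the mean inhibition of all tested compounds plus 3 SD, cut at about 27% in these data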
Numbers stand for hits. The list is not random: actives were taken first. Their share in the collection is about 2.2%.

Oc1ccc2ccccc2c1/C=N/Nc1nnc(-c2ncc[nH]2)c2ccccc12 was read as APP transl inh inactive, KLF5 inh inactive, Ba/F3 V617F tox inactive, aSyn 5UTR inh 102, IEC-6 cytotox inactive and BaF3 parental inactive.
Cc1c(Cl)sn(-c2ccc(Cl)cc2)c1=O was read as APP transl inh 92, KLF5 inh inactive, Ba/F3 V617F tox inactive, IEC-6 cytotox inactive and BaF3 parental inactive.
O=C1c2ccccc2C(=O)c2c1oc(C(F)(F)F)c2C(=O)c1ccccc1 was read as APP transl inh inactive, KLF5 inh inactive, Ba/F3 V617F tox inactive, aSyn 5UTR inh 101, IEC-6 cytotox inactive and BaF3 parental inactive.
`Cc1ccc(NC(=S)N2CCN(c3ccccn3)CC2)cc1C` gave KLF5 inh inactive, aSyn 5UTR inh inactive and IEC-6 cytotox inactive.
For CCc1nn(C(C)C(=O)N2CC(C)CC(C)C2)c(=O)c2cc3occc3n12 (centres undefined) the results were KLF5 inh inactive, aSyn 5UTR inh inactive and IEC-6 cytotox inactive.
CC1=CN2C(=N)/C(=C/c3ccc([N+](=O)[O-])o3)C(=O)N=C2S1 was read as APP transl inh 48.0, KLF5 inh inactive, Ba/F3 V617F tox inactive, aSyn 5UTR inh inactive, IEC-6 cytotox inactive and BaF3 parental inactive.
`COc1ccc(-c2nc(-c3ccccn3)ncc2S(C)(=O)=O)cc1` gave APP transl inh inactive, KLF5 inh inactive, Ba/F3 V617F tox inactive, aSyn 5UTR inh inactive, IEC-6 cytotox inactive and BaF3 parental inactive.
Screening Cc1ccc(S(=O)(=O)N2c3ccccc3CC2C)cc1 (centres undefined) returned APP transl inh inactive, KLF5 inh inactive, Ba/F3 V617F tox inactive, aSyn 5UTR inh inactive, IEC-6 cytotox inactive and BaF3 parental inactive.
For Cc1ccc(-c2noc(C3CCCN(C(=O)c4ccccc4Br)C3)n2)o1 (centres undefined) the results were KLF5 inh inactive, aSyn 5UTR inh inactive and IEC-6 cytotox inactive.
C=CCc1cccc(CNn2cnnc2)c1O was read as KLF5 inh inactive, aSyn 5UTR inh inactive and IEC-6 cytotox inactive.
`CN(C)CCCNC(=O)/C(=C\c1ccc(-c2ccc(Br)cc2)o1)NC(=O)c1ccccc1` gave APP transl inh inactive, KLF5 inh inactive, Ba/F3 V617F tox inactive, aSyn 5UTR inh inactive, IEC-6 cytotox inactive and BaF3 parental inactive.
COc1ccc(/C=C/C2=CCN(Cc3ccc(OC)cc3)CC2)cc1 was read as APP transl inh inactive, KLF5 inh inactive, Ba/F3 V617F tox inactive, aSyn 5UTR inh inactive, IEC-6 cytotox inactive and BaF3 parental 37.7.
COc1ccc(S(=O)(=O)N2CC(C)N(C(=O)N(C)C)C2C)cc1 (centres undefined) was read as KLF5 inh inactive, aSyn 5UTR inh inactive and IEC-6 cytotox inactive.
`CC[n+]1c(/C=C/c2ccc(OC)c(OC)c2)ccc2ccccc21` gave KLF5 inh inactive, aSyn 5UTR inh inactive and IEC-6 cytotox inactive.
Screening CC(C(=O)NCc1ccccc1)n1cc([N+](=O)[O-])cn1 (centres undefined) returned KLF5 inh inactive, aSyn 5UTR inh inactive and IEC-6 cytotox inactive.
For N#CCCCC#Cc1ccc2c(c1)COc1c3ccccc3nn1-2 the results were aSyn 5UTR inh 77.
Cc1ccc(Oc2ccc(-c3nc(N)nc(N)n3)cc2)cc1C was read as APP transl inh 92.4, KLF5 inh inactive, Ba/F3 V617F tox inactive, aSyn 5UTR inh inactive, IEC-6 cytotox inactive and BaF3 parental inactive.
Screening COc1ccc2nc(N=Nc3ccc(O)c4ccccc34)sc2c1 returned APP transl inh 74.0, KLF5 inh inactive, Ba/F3 V617F tox inactive, aSyn 5UTR inh inactive, IEC-6 cytotox inactive and BaF3 parental inactive.
`O=C(Nc1ccc(Cl)cc1)Nc1ccccc1NS(=O)(=O)c1cccs1` gave APP transl inh inactive, KLF5 inh inactive, Ba/F3 V617F tox inactive, aSyn 5UTR inh inactive, IEC-6 cytotox inactive and BaF3 parental 62.2.
c1ccc(CN2CCC(Nc3ncnc4sccc34)CC2)cc1 was read as APP transl inh inactive, KLF5 inh inactive, Ba/F3 V617F tox inactive, aSyn 5UTR inh inactive, IEC-6 cytotox inactive and BaF3 parental inactive.
`O=c1c(Cl)c(Cl)cnn1Cc1ccccc1Cl` gave APP transl inh 91.9, KLF5 inh inactive, Ba/F3 V617F tox inactive, aSyn 5UTR inh inactive, IEC-6 cytotox inactive and BaF3 parental inactive.
`Cc1cc(N/C(=N\S(=O)(=O)c2ccc(F)cc2F)c2ccccc2)no1` gave APP transl inh 67.5, KLF5 inh inactive, Ba/F3 V617F tox inactive, aSyn 5UTR inh inactive, IEC-6 cytotox inactive and BaF3 parental inactive.
`O=C1NN(c2cccc(Br)c2)C(=O)/C1=C\c1ccc(N2CCOCC2)cc1` gave KLF5 inh inactive, aSyn 5UTR inh inactive and IEC-6 cytotox inactive.
For CC(C)c1nc2sc3c(NCc4ccco4)ncnc3c2c2c1COC(C)(C)C2 the results were APP transl inh inactive, KLF5 inh inactive, Ba/F3 V617F tox inactive, aSyn 5UTR inh 71, IEC-6 cytotox inactive and BaF3 parental inactive.
For Cc1ccc(-c2c[n+](Cc3ccc(Cl)cc3)c3n2CCC3)cc1 the results were KLF5 inh inactive, Ba/F3 V617F tox 87, aSyn 5UTR inh inactive, IEC-6 cytotox inactive and BaF3 parental 73.
For Cc1ccsc1CNC12CC3CC(CC(C3)C1)C2 the results were APP transl inh inactive, KLF5 inh inactive, Ba/F3 V617F tox inactive, aSyn 5UTR inh inactive, IEC-6 cytotox inactive and BaF3 parental inactive.
For COc1cc2nc(Nc3ccc(C)c(Cl)c3)nc(N)c2cc1OC the results were KLF5 inh inactive, aSyn 5UTR inh 99 and IEC-6 cytotox inactive.
`CCN(CC1COc2ccccc2O1)C(=S)Nc1ccc(F)cc1` (centres undefined) gave APP transl inh inactive, KLF5 inh inactive, Ba/F3 V617F tox 33.9, aSyn 5UTR inh inactive, IEC-6 cytotox inactive and BaF3 parental 31.1.
For CC(C)(C)c1ccc(Cn2nnc3c(=O)[nH]c(C4CCCN(C(=O)c5cccs5)C4)nc32)cc1 (centres undefined) the results were KLF5 inh inactive, aSyn 5UTR inh inactive and IEC-6 cytotox inactive.
For N#Cc1c(N2CCCC2)ccc(Br)c1Cl the results were KLF5 inh inactive, Ba/F3 V617F tox inactive, aSyn 5UTR inh inactive, IEC-6 cytotox inactive and BaF3 parental 39.
`N=C(N)c1ccc(OCCCCCOc2ccc(C(=N)N)cc2)cc1` gave APP transl inh inactive, KLF5 inh inactive, Ba/F3 V617F tox 63, aSyn 5UTR inh 67, IEC-6 cytotox inactive and BaF3 parental 53.
For Cc1cccc(NC(=O)C2CCN(S(=O)(=O)c3c(C)noc3C)CC2)c1 the results were KLF5 inh inactive, aSyn 5UTR inh inactive and IEC-6 cytotox inactive.
For O=C(Nc1cccc([N+](=O)[O-])c1)c1ccc2c(c1)C(=O)N(c1ccccn1)C2=O the results were KLF5 inh inactive, aSyn 5UTR inh inactive and IEC-6 cytotox inactive.
C=CCNC(=O)c1c(Cl)cnn1-c1ccc(C)cc1 was read as APP transl inh inactive, KLF5 inh inactive, Ba/F3 V617F tox inactive, aSyn 5UTR inh inactive, IEC-6 cytotox inactive and BaF3 parental inactive.
For Cc1ccc(N=Cc2cc(Cl)cc(Cl)c2O)nc1 the results were APP transl inh inactive, KLF5 inh inactive, Ba/F3 V617F tox inactive, aSyn 5UTR inh inactive, IEC-6 cytotox inactive and BaF3 parental inactive.

From PubChem BioAssay
